The panel holds about 83,000 compounds, 20% with a hit somewhere; the sample as a whole holds those more often.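 Compound tested at a single concentration for 48 hours in 96-well plates; a percent growth value below 10 was scored as active.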 Unmarked numbers belong to inactive results. Active and inactive are the calls of the source.

Holding throughout (assay): NCI-60 one-dose screen, 48 h (100 = growth as untreated, 0 = no growth, -100 = all killed)
What all share (conditions): 10 µM unless noted

Test [1] relates to T-47D breast.
Test [2] has as its system BT-549 breast.
Test [3] relates to MDA-MB-435 melanoma.
The test system of test [4] is SW-620 colon.
Test [5] relates to MCF7 breast.
Test [6] has as its system HCT-116 colon.
The subject of test [7] is HCC-2998 colon.
For test [8], the system named is KM12 colon.

Regarding `COc1ccc2[nH]cc(-c3noc(C(=O)c4cn(C)c5ccc(F)cc45)n3)c2c1`, the growth was 83.8% in test [1]; 88.9% in test [2]; 102% in test [3]; 95.1% in test [4]; 58.8% in test [5]; 101% in test [6]. Besides, the growth was 101% in test [7] and 92.6% in test [8].

In the case of `CCN(CC)S(=O)(=O)c1ccc(OC)c(NC(=O)c2[nH]c(C)c3c2CCCCC3=O)c1`, the growth in test [1] was 16.6%; in test [2] it was 59.8%; in test [3] it was 31.3%; in test [4], 67%; in test [5], 19%; in test [6], 33.7%. Further, the growth in test [7] was 42.3%; in test [8], 47.9%.

On to `O=S(=O)(Nc1ccc(Cl)c(F)c1)c1ccc(-c2cnc(C3CC3)o2)cc1`, for which the growth in test [1] was 27.8%; in test [2], 27.5%; in test [3] it was 3.28% (active); in test [4], 17.9%; in test [5] it was 13%; in test [6], 23.1%. Moreover, the growth in test [7] is 41.5%; in test [8] it was 38.4%.

Regarding `COc1cc(-c2nc3ccccc3[nH]2)ccc1OCC(=O)N=Nc1c(O)[nH]c2ccc(Cl)cc12`, the growth in test [1] was -52% (active); in test [2], 9.87% (active); in test [3], -71.1% (active); in test [4], -67.8% (active); in test [5], -76.9% (active); in test [6], -83.6% (active). In addition, the growth was -62.9% (active) in test [7] and -87.2% (active) in test [8].

Consider `COc1cc(CNc2oc(-c3ccccc3)c(-c3ccccc3)c2C#N)cc(CN2CCN(C)CC2)c1O`, for which the growth was 74% in test [1]; 76.4% in test [2]; 40.5% in test [3]; 31.8% in test [4]; 14.9% in test [5]; 36.7% in test [6]. The growth in test [7] is 37.4%; in test [8], 66.7%.

As to `C=CC(=O)Nc1cccc(-c2nc(SC)nc(NCc3ccccc3)c2C#N)c1`, the growth was 28.5% in test [1]; 44.3% in test [2]; 62% in test [3]; 89% in test [4]; 47.2% in test [5]; 55.1% in test [6]. Besides, the growth in test [7] was 84.7%; in test [8], 89.2%.

On to `COc1cccc(Nc2nc(SC)nc(-c3cccc([N+](=O)[O-])c3)c2C#N)c1`, for which the growth in test [1] was 62.4%; in test [2], 96.1%; in test [3], 80.9%; in test [4], 75%; in test [5], 72.9%; in test [6] it was 28.2%. The results for the growth in test [7] and in test [8] were 95.3% and 98.4%, respectively.

As to `CCc1nc(N)nc(N)c1C#CC(C)c1cc(-c2ccnc(C)c2)c2oc(C)nc2c1` (stereo unspecified), the growth in test [1] is 9.59% (active); in test [2] it was 18.2%; in test [3], 19.4%; in test [4] it was 16.9%; in test [5], 8.57% (active); in test [6], 11.6%. The values for the growth in test [7] and in test [8] were 13% and 5.92% (active), respectively.

As to `Cc1nn(-c2cc(=O)[nH]c3ccc(Cl)cc23)c(N)c1C#N`, the growth in test [1] is 97.1%; in test [2], 111%; in test [3] it was 103%; in test [4], 98.7%; in test [5] it was 92.3%; in test [6], 101%. In addition, the figures for the growth in test [7] and in test [8] were 102% and 104%, respectively.

With `C=C1C(=O)O[C@H]2[C@H]1CC/C(COC(=O)c1cc3cc(OC)ccc3[nH]1)=C\CC[C@@]1(C)O[C@@H]21`, the growth in test [1] was -60.6% (active); in test [2] it was -55.3% (active); in test [3] it was -91.9% (active); in test [4], -75.7% (active); in test [5], -61.3% (active); in test [6], -94.8% (active). Also, the values for the growth in test [7] and in test [8] were -74.2% (active) and -67.9% (active), respectively.

On to `COc1ccc(/C=C/c2nc(-c3n[nH]c(=O)n3-c3ccccc3)c3ccccc3n2)cc1`, for which the growth was 89.3% in test [1]; 111% in test [2]; 99.4% in test [3]; 89.6% in test [4]; 90.6% in test [5]; 104% in test [6]. The values for the growth in test [7] and in test [8] were 112% and 94.2%, respectively.

With `CSc1nc2c(c(=O)[nH]1)C1(C(=O)Nc3ccccc31)c1c(nc(SC)[nH]c1=O)N2`, the growth in test [1] is 111%; in test [2], 107%; in test [3], 104%; in test [4], 99.1%; in test [5], 102%; in test [6] it was 106%. The growth in test [7] was 104%; in test [8] it was 103%.

On to `N#Cc1nnn(-c2ccc(S(N)(=O)=O)cc2)c1NC(=O)CCl`, for which the growth was 95.2% in test [1]; 97.1% in test [2]; 99.6% in test [3]; 102% in test [4]; 90.9% in test [5]; 94.6% in test [6]. The results for the growth in test [7] and in test [8] were 106% and 94.9%, respectively.

Take `COCCNc1ccc2c3c(cccc13)C(=O)N(CCN(C)C)C2=O`: the growth was -10.9% (active) in test [1]; 17.7% in test [2]; 25.9% in test [3]; 24.5% in test [4]; -16.5% (active) in test [5]; 10.9% in test [6]. In addition, the growth in test [7] was 28.6%; in test [8], 24.9%.

Regarding `Nc1n[nH]c2ccc([C@@H]3Nc4ccc5cn[nH]c5c4[C@H]4C5CCC(C5)[C@@H]34)cc12` (stereo partly specified), the growth was 57.5% in test [1]; 20.9% in test [2]; -47.7% (active) in test [3]; 19% in test [4]; 15.2% in test [5]; 12.9% in test [6]. For the same compound, the results for the growth in test [7] and in test [8] were 24.3% and 17.6%, respectively.

Turning to `c1ccc(Cn2cc(-c3nc4ccccc4s3)c3cccnc32)cc1`, the growth in test [1] is 94%; in test [2], 106%; in test [3], 104%; in test [4] it was 105%; in test [5] it was 75.4%; in test [6], 100%. The growth is 107% in test [7] and 92.6% in test [8].

For the compound `N=C(N)c1ccc(-c2ccc(-c3ccc4ccccc4c3)s2)s1`, the growth in test [1] was 7.01% (active); in test [2], 82.5%; in test [3], 11.3%; in test [4], -70.9% (active); in test [5], -66.7% (active); in test [6], -70.5% (active). The values for the growth in test [7] and in test [8] were -69.1% (active) and -27.2% (active), respectively.

As for `Cc1cc(N2CCOCC2)nc(N[C@@H]2CCC[C@H](Nc3ccnc4cc(Cl)ccc34)C2)n1`, the growth in test [1] was -56.6% (active); in test [2], 26%; in test [3] it was -83% (active); in test [4], -1.97% (active); in test [5] it was 5.31% (active); in test [6] it was -6.15% (active). Moreover, the results for the growth in test [7] and in test [8] were 11.2% and 20.6%, respectively.

For the compound `CC1=C(O)C(=O)C(C(C#N)(C#N)C(C#N)C#N)C1` (stereo unspecified), the growth in test [1] is 107%; in test [2], 95%; in test [3], 96.8%; in test [4], 102%; in test [5], 92.1%; in test [6] it was 102%. In addition, the growth in test [7] was 95.3%; in test [8], 97.7%.

`C#CC(F)(F)[C@]1(O)CC[C@H]2[C@@H]3CCC4=CC(=O)CCC4=C3[C@@H](c3ccc(C(C)=O)cc3)C[C@@]21C`: the growth was 58.4% in test [1]; 106% in test [2]; 102% in test [3]; 81.1% in test [4]; 58% in test [5]; 94.9% in test [6]. Also, the growth in test [7] is 108%; in test [8], 29.8%.

`COC(=O)[C@]12CCC(C)(C)C[C@H]1[C@H]1C(=O)C[C@@H]3[C@@]4(C)c5c([nH]c6ccccc6c5=O)C(C)(C)[C@@H]4CC[C@@]3(C)[C@]1(C)CC2`: the growth in test [1] is 52.6%; in test [2] it was 76.4%; in test [3], 57.5%; in test [4], 71.2%; in test [5] it was 44.5%; in test [6], 33.8%. Further, the growth in test [7] was 72.3%; in test [8], 72.9%.

Regarding `O=C(/C=C/c1ccc(C(F)(F)F)cc1)Nc1ccc(C=C2c3ccccc3C(=O)c3ccccc32)cc1`, the growth in test [1] is 50.3%; in test [2] it was 57.6%; in test [3], 6.92% (active); in test [4], 65.3%; in test [5], 46.5%; in test [6], 38.3%. Also, the growth in test [7] was 78.3%; in test [8] it was 25.9%.

Take `CSc1ccc(-c2n[nH]nc2-c2cc3ccccc3s2)cc1`: the growth in test [1] was 44.9%; in test [2] it was 46.8%; in test [3], -19% (active); in test [4] it was 23.7%; in test [5] it was 27.7%; in test [6], 30.5%. Besides, the growth in test [7] is 82.3%; in test [8], 32.2%.

Consider `O=C(COc1cccc(/C=C2\CSc3ccccc3C2=O)c1)Nc1nccs1`, for which the growth is 68.9% in test [1]; -92.9% (active) in test [2]; 20.8% in test [3]; -74.1% (active) in test [4]; -0.12% (active) in test [5]; -21% (active) in test [6]. Also, the growth in test [7] was 100%; in test [8], -39.7% (active).

As to `COc1ccc(-n2nc(C)c3c(Nc4ccc(NC(=O)Nc5cc(C(F)(F)F)ccc5F)cc4)ncnc32)cc1`, the growth in test [1] was 11.8%; in test [2], 65.4%; in test [3], 53%; in test [4], 46%; in test [5], 34.2%; in test [6], 22%. Also, the growth in test [7] is 21.2%; in test [8], 16.5%.

Turning to `COc1cc2nnc3c4cccnc4[nH]c3c2cc1OC`, the growth was 24.5% in test [1]; 72.9% in test [2]; 49.7% in test [3]; 9.61% (active) in test [4]; 2.75% (active) in test [5]; 5.66% (active) in test [6]. The growth in test [7] is 88%; in test [8], 32%.

For `O=CNc1ccc2c(c1)Cc1cccc(NC=O)c1-2`, the growth in test [1] was 96.8%; in test [2], 94.1%; in test [3] it was 100%; in test [4] it was 98.2%; in test [5], 86.1%; in test [6] it was 95.2%. Besides, the growth in test [7] is 97.4%; in test [8] it was 67.8%.

The record behind these values is PubChem BioAssay (NCI).
